This is a sample that favours compounds with a hit; in the whole collection about 8.7% have one here.
HP1b chromo inh = HTS for Inhibitors of HP1-beta Chromodomain Interactions with Methylated Histone Tails; Chromobox protein homolog 1 (Homo sapiens), P83916; AlphaScreen HP1-beta / biotin-H3K9me3 peptide binding; Potency, µM (series often up to 114 µM), without a hit: at the top dose activity change, negative = inhibition, actives largely listed as inhibitors; 390,000 compounds, 0.56% hits; AID 540317, 2011; further: nearly all actives have a fitted effect of over 70% in size
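Compound inhibition of the preformed complex between 50 nM HP1-beta and 50 nM biotinylated H3K9me3 peptide was read by AlphaScreen. Buffer was PBS pH 7.4 with 0.01% Tween-20. Incubations ran 30 min at room temperature, with 10 ug/mL donor/acceptor beads.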
BAZ2B block = qHTS Assay for Inhibitors of BAZ2B | Bromodomain adjacent to zinc finger domain protein 2B (Homo sapiens), Q9UIF8 | AlphaScreen BAZ2B-H3K14Ac peptide displacement | Potency, µM (top dose mostly 114 µM), for the others: at the top dose activity change, negative = inhibition, most hits filed as inhibitors | 360,000 compounds, 4.4% hits | AID 504333, 2011; further: on the % scale 0 is the no-effect control and ±100 the full control effect; nearly all actives have a fitted effect of over 60% in size
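Compounds, titrated to a top concentration of 110 uM, were incubated 30 min at room temperature with preformed BAZ2B/acetyl-K14 H3 peptide complex (50 nM each). Proximity signal was measured by AlphaScreen after 20 min with beads.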
ALOX12 inh = Primary qHTS assay for inhibitors of human arachidonate 12S-lipoxygenase (ALOX12): Round 2; Polyunsaturated fatty acid lipoxygenase ALOX12 (Homo sapiens), P18054; purified 12hLO, xylenol orange hydroperoxide absorbance; Potency, µM (top dose mostly 108 µM), for inactives: at the highest dose activity change, negative = inhibition, most hits filed as inhibitors; 580,000 compounds, 1.1% hits; AID 1671190, 2021; further: on the % scale 0 is the no-effect control and ±100 the full control effect
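Hydroperoxide product was detected by ferrous iron/xylenol orange as the 573 to 405 nm absorbance ratio. Arachidonic acid at 40 uM (final) was turned over for 30 min at room temperature by 150 nM human 12hLO, pH 7.0 Hepes buffer, after 15 min compound preincubation.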
Sfp inh = qHTS Assay for Inhibitors of Bacillus subtilis Sfp phosphopantetheinyl transferase (PPTase); Potency, µM, without a hit: largest response in the series, negative = inhibition, usual class: inhibitors; 310,000 compounds, 3.5% hits; AID 1490, 2009; Biochemical Sfp PPTase activity, qHTS;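 further: the enzyme is Sfp with the accession as filed and its product quenches rhodamine fluorescence; 0% = enzyme reaction without inhibitor and -100% = no enzyme wells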
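Compounds were incubated with enzyme (final 15 nM) for 15 min at room temperature before substrate addition started the reaction. Fluorescence at 525 nm excitation, 598 nm emission was recorded immediately and after 30 minutes.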
G9a block = qHTS Assay for Inhibitors of Histone Lysine Methyltransferase G9a | Histone-lysine N-methyltransferase EHMT2 (Homo sapiens), Q96KQ7 | G9a H3K9 monomethylation, AlphaScreen, 2 h | Potency, µM (series often up to 102 µM), for the others: at the top dose activity, negative = inhibition, actives largely listed as inhibitors | 350,000 compounds, 8.8% hits; further: on the % scale 0 is the no-effect control and ±100 the full control effect; nearly all actives have a fitted effect of over 75% in size
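Readings reflect AlphaScreen signal from monomethyl-H3K9 antibody detection. HMT at 20 nM; substrate b-H3K9 500 nM; cofactor SAM 20 uM; 2 h RT reaction; compounds tested as titrations in qHTS with 15 min preincubation.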
JMJD2A Tudor inh = qHTS Assay for Inhibitors of JMJD2A-Tudor Domain; AlphaScreen JMJD2A-Tudor / H3K4me3 peptide binding; Potency, µM (doses to about 114 µM), for inactives: at the highest dose activity change, negative = inhibition, most hits filed as inhibitors; 390,000 compounds, 4.4% hits; further: on the % scale 0 is the no-effect control and ±100 the full control effect; nearly all actives have a fitted effect of over 50% in size
Target sequence (O75164 whole entry, looked up, the tested form may be a part): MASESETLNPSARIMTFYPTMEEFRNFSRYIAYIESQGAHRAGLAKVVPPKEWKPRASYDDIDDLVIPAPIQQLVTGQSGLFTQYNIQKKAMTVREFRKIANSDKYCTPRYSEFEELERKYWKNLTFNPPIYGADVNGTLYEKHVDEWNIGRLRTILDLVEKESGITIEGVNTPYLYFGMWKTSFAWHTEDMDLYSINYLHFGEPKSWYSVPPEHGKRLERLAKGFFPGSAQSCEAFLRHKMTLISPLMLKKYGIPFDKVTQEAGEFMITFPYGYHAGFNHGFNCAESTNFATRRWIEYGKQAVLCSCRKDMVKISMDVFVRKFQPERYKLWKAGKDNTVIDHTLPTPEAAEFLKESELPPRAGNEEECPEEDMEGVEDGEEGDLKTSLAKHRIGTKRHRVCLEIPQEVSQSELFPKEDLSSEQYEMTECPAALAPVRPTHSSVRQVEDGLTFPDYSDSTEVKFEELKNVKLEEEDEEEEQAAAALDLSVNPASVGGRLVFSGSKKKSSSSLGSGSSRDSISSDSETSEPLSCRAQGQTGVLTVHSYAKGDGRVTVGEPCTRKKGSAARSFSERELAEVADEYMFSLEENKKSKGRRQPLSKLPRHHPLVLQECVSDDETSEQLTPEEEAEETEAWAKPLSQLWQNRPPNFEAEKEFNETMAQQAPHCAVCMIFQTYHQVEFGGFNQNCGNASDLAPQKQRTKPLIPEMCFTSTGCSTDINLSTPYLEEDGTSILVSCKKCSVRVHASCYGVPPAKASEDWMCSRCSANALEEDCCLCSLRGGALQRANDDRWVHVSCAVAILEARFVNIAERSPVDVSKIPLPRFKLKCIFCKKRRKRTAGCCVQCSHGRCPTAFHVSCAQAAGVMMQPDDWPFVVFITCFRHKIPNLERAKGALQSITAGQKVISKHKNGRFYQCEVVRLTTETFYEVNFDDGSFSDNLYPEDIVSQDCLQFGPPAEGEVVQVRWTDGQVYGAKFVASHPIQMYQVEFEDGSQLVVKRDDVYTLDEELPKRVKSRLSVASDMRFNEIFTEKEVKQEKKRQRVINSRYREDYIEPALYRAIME
Active calls of the source: *; u = inconclusive; x = not tested or not shown; ! = not active in a repeat; [ ] = remark or other dose. The call rests on the fitted dose curve; in most records, active means well fitted curve in the direction sought with a large enough effect; inconclusive means small, poorly fitted or top-dose-only effect, or another doubt; inactive means no such curve, though single readings can be large; an effect the other way counts as inactive or inconclusive. Potency means the concentration at half of the fitted maximal effect.

SMILES	HP1b chromo inh	BAZ2B block	ALOX12 inh	Sfp inh	G9a block	JMJD2A Tudor inh
C=CC[N+](C)(C)c1ccc(CCC(=O)CCc2ccc([N+](C)(C)CC=C)cc2)cc1	29.4%	-13.3%	-0.3%	x	15.8µM*	-3.6%
CN(C)c1ccc([N+](=O)[O-])c2cnccc12	x	x	-5.1%	x	x	x
O=c1c2ccccc2nc(-c2cccs2)n1-c1ccccc1	19.6%	-23.2%	185.4%	7.8%	18.3%	9.1%
O=C(NC1CCCCCC1)c1ccc[nH]c1=S	u	-4.2%	-24.6%	u	2.51µM*	5.01µM*
CCOc1ccc(N2C(=O)NC(=O)/C(=C\c3ccc(N4CCOCC4)cc3C)C2=O)cc1	61.6%	u	u	39.8µM*	-14.3%[12.7 µM]	-10.5%
C=CCN(C)C(=O)[C@H]1CN2CCC1C[C@@H]2Cn1cc(CO)nn1 (stereo not given in full)	x	x	26.5%[176 µM]	x	x	x
O=c1[nH]c(=O)n(Cc2ccco2)c(O)c1C=NCc1ccc2c(c1)OCO2	27.0%	-7.4%	u	u	1.7%[59 µM]	-12.8%
COc1ccc(N2CCN(Cc3nc4ccccc4[nH]3)CC2)cc1	15.8%	-25.8%	-13.6%	15.9%	31.6µM*	-33.8%
Cn1c(O)c(/C=C2\C=c3ccccc3=NC2=O)c(=O)n(C)c1=O	44.5%	1.6%	2.1%	44.7µM*	39.8µM*	3.6%
CC=C(C)C1(CCC)C(=O)NC(=S)NC1=O	16.6%	x	31.6µM*	x	x	-13.9%
CC(C)N1C(=O)/C(=C/C=C/c2ccco2)C(=O)N(Cc2ccco2)C1=O	28.2µM*	35.5µM*	u	-80.6%	x	14.1µM*
CC(C)CCN1CCC2(CNS(=O)(=O)c3cccnc3O2)C1 (stereo not given)	x	x	0.9%[6.33 µM]	x	x	x
Cc1ncc2c(n1)C[C@@H]1CC[C@H]2N1C(=O)c1ccoc1	x	x	28.8%	x	x	x
CN1C(=O)C(=Cc2ccccc2OS(=O)(=O)c2ccccc2)C(=O)N(C)C1=O	51.1%	u	u	35.5µM*	x	-30.8%
CC[C@H]1CN2CC[C@H]1C[C@@H]2CNC(=O)c1cccc(F)c1	x	x	97.1%[176 µM]	x	x	x
Cc1[nH]nc2c1C(c1ccc3c(c1)OCCO3)SCC(=O)N2 (stereo not given)	x	x	3.1%	x	x	x
Cn1ccnc1CN1CCN2C(=O)N(c3ccccn3)C[C@H]2C1	x	x	67.4%[176 µM]	x	x	x
CC/C(=N\NC(=O)Nc1ccccc1)c1c(O)n(Cc2ccccc2)c(=O)[nH]c1=O	40.2%	-2.1%	u	6.9%	-21.9%	-27.1%
CC1=NOC2(CCN(Cc3ccccc3)C2)C1 (stereo not given)	x	x	2.4%[176 µM]	x	x	x
CCN(CC)c1ccc(/C=C/[N+](=O)[O-])cc1	-27.3%	x	u	u	44.7µM*	u
COC[C@H]1CCCN1C[C@H]1CN2CC[C@H]1C[C@@H]2CNC(=O)Nc1ccsc1	x	x	-10.4%[176 µM]	x	x	x
Cc1cc(C)cc(OCCOc2cccc(C=C3C(=O)NC(=O)NC3=O)c2)c1	88.1%	-8.1%	12.6µM*	50.1µM*	-22.0%	59.8%
CC1CCCC(NC(=O)COC(=O)c2cn(C)c3ccccc23)C1C (stereo not given)	49.5%	4.0%	-15.6%	x	20.8%[12.7 µM]	-6.4%
CC(=O)c1c(C)n(Cc2ccccc2)c2ccc(O)cc12	34.5%	-34.0%	39.6%	3.1%	5.9%	-9.8%
CCN(CC)Cc1c[nH]c2ccccc12	1.0%	u	u	-9.5%	u	-29.6%
SMILES	HP1b chromo inh	BAZ2B block	ALOX12 inh	Sfp inh	G9a block	JMJD2A Tudor inh
CN1CCCC(C(=O)N2C3CCC2CN(Cc2cccnc2)C3)C1 (stereo not given)	x	x	2.0%[6.33 µM]	x	x	x
N#CC(C#N)=Cc1ccc(O)cc1	x	x	x	22.4µM*!	x	x
Cn1c(O)c(/C=C2\N=c3ccccc3=C2CCNC(=S)NC2CC2)c(=O)n(C)c1=O	11.2%	u	u	31.6µM*	-116.5%[59 µM]	-13.3%
O=[N+]([O-])c1ccc(O[C@@H]2O[C@H](CO)[C@@H](O)[C@H](O)[C@H]2F)c([N+](=O)[O-])c1	x	x	x	x	23.8µM*!	x
NC(N)=N/N=C/c1cn(-c2ccccc2)nc1-c1cccs1	3.2%	u	u	79.4µM*	-7.7%	u
CNC(=O)OCCc1n(C)cc[n+]1C	9.8%	-0.4%	u	-5.9%	14.1µM*	-17.4%
C=CCSC1=N/C(=C\c2cc(OC)c3c(c2)OCO3)C(=O)S1	38.0%	x	63.9%	17.8µM*	16.6%[59 µM]	u
CCOc1cccc(OCC)c2c(C)[n+](CC3CCCO3)c(C)c1-2 (stereo not given)	-1.3%	25.1µM*	x	56.2µM*	u	35.5µM*
CCCC1(CCO)C(=O)NC(=S)NC1=O	21.7%	x	-18.9%	x	x	20µM*
COC(=O)N1CCN(C(=O)Cc2ccc(Cl)c(Cl)c2)C(CN2CCCC2)C1 (stereo not given)	x	-7.9%	43.1%	4.5%	35.5µM*!	x
Cc1ccc(N2C(=O)NC(=O)/C(=C\c3ccc(N4CCOCC4)cc3)C2=O)cc1	36.6%	0.5%	u	17.8µM*	u	-12.7%
O=C1NC(=O)C(=Cc2ccc(Oc3ccc([N+](=O)[O-])cc3)cc2)C(=O)N1	-6.0%	-35.1%	x	20µM*	35.5µM*	56.2µM*
CN1CCN(C(=O)Cc2c[nH]c3ncc(-c4ccsc4)cc23)CC1	x	x	12.5%[176 µM]	x	x	x
Cc1ccc(N2C(=O)NC(=O)/C(=C\c3ccc([N+](=O)[O-])o3)C2=O)cc1	x	20µM*	x	u	6.31µM*	x
Cc1ccc(-c2nc(CS(=O)CC(=O)NC3CCCC(C)C3C)c(C)o2)cc1 (stereo not given)	28.5%	-19.4%	-7.3%	12.6%	35.5µM*	-21.1%
c1ccc(-c2ccc(-c3n(-c4ccccn4)c4ccccc4[n+]3-c3ccccn3)cc2)cc1	31.3%	u	u	1.9%	35.5µM*	u
Cc1cc(CN2CCC3CC(=O)NCCC3C2)no1 (stereo not given)	x	x	4.1%[12.5 µM]	x	x	x
CC(C)CN1Cc2ccccc2-n2ccnc2C12CCN(C(=O)c1cccc(F)c1)CC2	x	x	4.6%	x	x	x

Source: PubChem (National Center for Advancing Translational Sciences (NCATS))
